High-throughput results (PubChem)
tim23-1 inh: growth inhibitors of tim23-1 mutant yeast; S. cerevisiae tim23-1 growth, BacTiter-Glo luminescence, 24 h; inhibition, % at 20 µM; 1.3% of 330,000 active;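 active means growth inhibition of the mutant yeast at or above 50%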;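 further: temperature-sensitive mutant grown at 25 °C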
PfHsp90 yeast 2: inhibits growth of yeast expressing Plasmodium falciparum Hsp90. S. cerevisiae expressing PfHsp90, BacTiter-Glo ATP, 48 h; yeast lacking PDR1 and PDR3 efflux regulators. 0.32% of 310,000 active. inhibition, % at 9.4 µM. AID 504621;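 active means every replicate shows inhibition above about 80%, whatever the replicate mean, limit read from the data; inconclusive means mean inhibition reaches the set limit but some replicate falls short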
NALP3 yeast inh: inhibitors of NALP3 inflammasome in yeast | inhibition, % at 10 µM | AID 2825 | 0.39% of 330,000 active | Yeast reconstituted NLRP3/ASC/caspase-1, beta-gal luminescence, 24 h;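 active means inhibition of 50% or more; inactive means inhibition below 50%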
tim10-1 inh: tim10-1 yeast growth inhibition | 2.2% of 330,000 active | S. cerevisiae tim10-1 ts strain growth, BacTiter-Glo, 24 h | AID 463190 | inhibition, % at 20 µM;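 active means inhibition of at least 40%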;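 further: mutant grown at 25 °C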
TIM10 inh: inhibits growth of TIM10 yeast strain; S. cerevisiae TIM10 strain growth, BacTiter-Glo luminescence, 24 h; inhibition, % at 10 µM; 1.4% of 330,000 active;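 active means inhibition of 40% or more at the single tested concentration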;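 further: wild-type TIM10 isogenic control strain grown at permissive 25 °C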
tim10-1 conf: confirmation of tim10-1 mutant yeast growth inhibitors; inhibition, % at 20 µM; S. cerevisiae tim10-1 ts strain growth, BacTiter-Glo, 24 h; shares compounds with tim10-1 inh; 56% of 7,400 active;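 active means inhibition of yeast growth at or above a set limit in either of two repeat tests at 20 µM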;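 further: tim10-1 mutant grown at permissive 25 °C to find synthetic lethal compounds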
tim10 confirm: TIM10 yeast growth inhibition, confirmed. shares compounds with TIM10 inh. S. cerevisiae tim10 strain growth, BacTiter-Glo luminescence, 24 h. inhibition, % at 10 µM. 63% of 4,600 active;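 active means inhibition of yeast growth at or above a set limit in either of two replicates at 10 µM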; further: this counterscreen used the strain with wild-type TIM10
Of the large screens only hits and unclear results are named; the others gave an inactive call (follow-up assays come after a bar, where shown). Only some compounds are listed: those with a hit (about 3.7% of all), similar ones and a draw of the others.

CCOC(=O)c1c(NC(C)=O)sc2c(O)cccc12	tim10-1 inh 45, TIM10 inh 50 | tim10-1 conf inactive | tim10 confirm 38
O=C(COc1ccccc1F)Nc1ccc(S(=O)(=O)N2CCCC2)cc1	tim10-1 inh 50, TIM10 inh 44 | tim10-1 conf inactive | tim10 confirm 33
N/C(=N\OC(=O)c1ccc2c(c1)OCO2)c1cccc([N+](=O)[O-])c1	tim10-1 inh 48, TIM10 inh 44 | tim10-1 conf 33 | tim10 confirm inactive
COc1ccccc1CC(=O)O/N=C(\N)Cc1cccc2ccccc12	tim10-1 inh 67, TIM10 inh 56 (no result: PfHsp90 yeast 2) | tim10-1 conf 53 | tim10 confirm 62
COc1ccccc1OC(C)C(=O)N(Cc1ccco1)C1CCS(=O)(=O)C1 (centres undefined)	none
CC1=NN(c2ccc(N)cc2)C(=O)C1	none
CCc1ccccc1NC(=S)/N=C(\N)Nc1nc(C)c2cc(C)ccc2n1	tim10-1 inh 45, TIM10 inh 44 | tim10-1 conf inactive | tim10 confirm inactive
C[C@@H]1CC=C[C@H]2[C@H]1C(=O)N(Cc1ccccc1)[C@H]2c1ccc2ccccc2c1	tim10-1 inh 46, TIM10 inh 48 | tim10-1 conf 47 | tim10 confirm 47
CCN(C(=O)COC(=O)c1cc(S(=O)(=O)N(C)C)ccc1Cl)C1CCS(=O)(=O)C1 (centres undefined)	none
c1coc(C2=Nc3cccc4cccc(c34)N2)c1	tim10-1 inh 47, TIM10 inh 49 | tim10-1 conf inactive | tim10 confirm inactive
CC1CN(C(=O)COC(=O)c2cnc(Cl)c(Cl)c2)CC(C)O1 (centres undefined)	none (no result: PfHsp90 yeast 2)
O=C(Nc1ccccc1Cl)Nc1ccccc1Cl	none
O=C(c1cc(-c2ccc3c(c2)OCO3)on1)N1CCN(c2ccccc2)CC1	tim10-1 inh 41.5, TIM10 inh 43.7 (no result: PfHsp90 yeast 2) | tim10-1 conf 30.8 | tim10 confirm 41.4
N/C(Cc1ccc(Cl)cc1)=N\OC(=O)c1ccc2ccccc2c1	tim10-1 inh 64, TIM10 inh 75 | tim10-1 conf 60 | tim10 confirm inactive
O=C(/C=C\N1CCOCC1)c1ccc(Br)cc1	none
COc1ccccc1NCC(O)Cn1c2ccccc2c2ccccc21 (centres undefined)	tim10-1 inh 52, TIM10 inh 42 | tim10-1 conf inactive | tim10 confirm 40
c1ccc(-c2nc(N3CCCCCC3)c3ccccc3n2)nc1	none (no result: PfHsp90 yeast 2)
O=C(Nc1ccc2nc(-c3ccco3)[nH]c2c1)c1cccs1	TIM10 inh 66 | tim10-1 conf inactive | tim10 confirm inactive
COc1ccc(CCNC(=O)c2ccc(OCC(=O)N3CCOCC3)c(OC)c2)cc1OC	none
Cc1c(C(=O)NNC(=S)NCc2ccc(Cl)cc2)oc2ccccc12	none
CC1(C)COC(c2cc3c(cc2Br)OCO3)OC1	none (no result: tim23-1 inh, NALP3 yeast inh, tim10-1 inh, TIM10 inh)
CCc1nc(SCc2cc(=O)[nH]c3ccccc23)c2c(C)c(C)sc2n1	none (no result: tim23-1 inh, NALP3 yeast inh, tim10-1 inh, TIM10 inh)
O=C(c1ccc([N+](=O)[O-])s1)N1CCCc2ccccc21	tim10-1 inh 54, TIM10 inh 40 | tim10-1 conf 49 | tim10 confirm 51
COc1cccc(CC(=O)N2CCN(S(=O)(=O)c3ccc(Br)cc3)CC2)c1	none
COc1ccc(CN2CCN(c3cccc(C)c3C)CC2)cc1OC	none
CN(C(=O)c1cccc(C#CC(C)(C)O)c1)C1CCCN(Cc2ccccc2F)C1 (centres undefined)	none
O=C(c1ccc(Cl)c([N+](=O)[O-])c1)N1CCN(S(=O)(=O)c2ccc(Cl)cc2)CC1	none
COc1ccc(OC)c2c1C(=O)C(Cl)=C(Cl)C2=O	PfHsp90 yeast 2 110, tim10-1 inh 91, TIM10 inh 96 | tim10-1 conf 94 | tim10 confirm 99
CCCN(CC(=O)Nc1ccccc1OC)C(=O)c1ccc(S(=O)(=O)NCc2ccco2)cc1	none
CCOc1ccc(Nc2cc(C)nc(-n3nc(C)cc3C)n2)cc1	tim10-1 inh 44, TIM10 inh 42 | tim10-1 conf inactive | tim10 confirm inactive
N/C(Cc1ccc([N+](=O)[O-])cc1)=N\OC(=O)Cc1ccc(Cl)cc1	tim10-1 inh 66, TIM10 inh 41 | tim10-1 conf inactive | tim10 confirm 77
O=[N+]([O-])c1ccc(-[n+]2ccc3ccccc3c2)c([N+](=O)[O-])c1	tim10-1 inh 58, TIM10 inh 50 | tim10-1 conf 52 | tim10 confirm 52
CC(C1CC1)N(Cc1ccccc1)C(=S)Nc1ccccc1 (centres undefined)	tim10-1 inh 42, TIM10 inh 42 | tim10-1 conf inactive | tim10 confirm 40
O=C(Nc1cccnc1)c1cc2cc(Br)ccc2o1	none
CC(C1CC1)N(Cc1ccccc1)C(=S)Nc1cccc(C(F)(F)F)c1 (centres undefined)	tim10-1 inh 49, TIM10 inh 53 | tim10-1 conf 48 | tim10 confirm inactive
Fc1ccc2c(c1)C(c1ccc(N3CCOCC3)cc1)=NNC(c1cccs1)=N2	tim10-1 inh 42, TIM10 inh 55 (no result: PfHsp90 yeast 2) | tim10-1 conf inactive | tim10 confirm 36
COc1ccc(NC(=S)Nc2ccc(C)c(Cl)c2)cc1OC	none
S=C(NCC1CCCO1)NC1CCCCC1 (centres undefined)	none
C=C(C)CNC(=S)N/N=C/C1=CCC2CC1C2(C)C (centres undefined)	none
CC(=O)Nc1ccc2nc(-c3ccco3)[nH]c2c1	none
Cc1ccc(O)c(-c2cc(-c3ccccc3C)[nH]n2)c1	tim10-1 inh 52, TIM10 inh 66 | tim10-1 conf inactive | tim10 confirm inactive
COc1ccccc1/C=C/C(=O)c1cc(Br)ccc1OC(=O)c1ccco1	tim10-1 inh 50, TIM10 inh 42 | tim10-1 conf 42 | tim10 confirm inactive
Cc1ccc(/C(N)=N/OC(=O)c2ccc3ccccc3c2)cc1	tim10-1 inh 54, TIM10 inh 55 | tim10-1 conf 53 | tim10 confirm 66
COc1ccc(C)c2sc(N3CCCC3)nc12	tim10-1 inh 44, TIM10 inh 44 (no result: PfHsp90 yeast 2) | tim10-1 conf 33 | tim10 confirm inactive
Cn1c(Cl)cnc1C1CC(=O)c2cc(Cl)ccc2O1 (centres undefined)	tim10-1 inh 66, TIM10 inh 72 | tim10-1 conf 58 | tim10 confirm inactive
COc1ccc(C(=O)Nc2nc(-c3cccs3)c(NC(C)=O)s2)cc1	none
Cc1cc(C)n(CCc2nc(-c3ccc(F)cc3)cs2)n1	tim10-1 inh 45.0 | tim10-1 conf 37.9
